MCF10A rerep: DNA re-replication induction in MCF 10a cells | MCF 10A DNA re-replication, Hoechst nuclear intensity, 48 h | Potency, µM (series often up to 46.1 µM), most hits filed as activators | hit rate 2.9% among 350,000; further: nearly all actives have a fitted effect of over 50% in size
SW480 rerep: induces DNA re-replication in SW480 colon adenocarcinoma cells. SW480 DNA re-replication, Hoechst DNA content imaging, 48 h. Potency, µM (titrated, usually from 46.1 µM), usual class: activators. hit rate 1.8% among 340,000. AID 624297; further: nearly all actives have a fitted effect of over 55% in size
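Treated cells incubate 48 hr (37 C, 5% CO2), are stained 40 min with Hoechst, and nuclear fluorescence is enumerated; a rise in nuclei with high DNA signal marks re-replication.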
Gal4-VP16 FLuc: counter-screen for ROR gamma inhibitors: Gal4-VP16 reporter. hit rate 3.5% among 310,000. Drosophila S2 Gal4-VP16 UAS-luciferase, luminescence, 20 h. Potency, µM (top dose mostly 53.6 µM), usual class: inhibitors;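 further: Gal4-VP16 expression switched on by copper sulfate through the metallothionein promoter; nearly all actives have a fitted effect of over 50% in size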
IL1B secr inh: inhibitors of inflammasome signaling (IL-1 beta secretion); hit rate 4.7% among 360,000; activity change, % at 57.5 µM; AID 743279; THP-1 LPS/ATP IL-1B secretion, AlphaLISA, 16 h; active compounds read low; in the data active means activity change below about -50%; inconclusive means mostly about -30% to -49%
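Secreted IL-1B measured by AlphaLISA bead assay after 16 h compound exposure of THP-1 cells; compounds (final up to 57.5 uM) added 1 h before LPS (250 ng/mL) and ATP (1.25 mM) stimulation; lower signal means less secretion.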
RORgamma inh: ROR gamma (mouse) transcription inhibition. Drosophila S2 Gal4-RORgamma UAS-luciferase reporter, 20 h. P51450. hit rate 5.4% among 310,000. AID 2551. Potency, µM (series often up to 53.6 µM), actives largely listed as inhibitors; further: nearly all actives have a fitted effect of over 60% in size
Target sequence (P51450 whole entry, looked up, the tested form may be a part): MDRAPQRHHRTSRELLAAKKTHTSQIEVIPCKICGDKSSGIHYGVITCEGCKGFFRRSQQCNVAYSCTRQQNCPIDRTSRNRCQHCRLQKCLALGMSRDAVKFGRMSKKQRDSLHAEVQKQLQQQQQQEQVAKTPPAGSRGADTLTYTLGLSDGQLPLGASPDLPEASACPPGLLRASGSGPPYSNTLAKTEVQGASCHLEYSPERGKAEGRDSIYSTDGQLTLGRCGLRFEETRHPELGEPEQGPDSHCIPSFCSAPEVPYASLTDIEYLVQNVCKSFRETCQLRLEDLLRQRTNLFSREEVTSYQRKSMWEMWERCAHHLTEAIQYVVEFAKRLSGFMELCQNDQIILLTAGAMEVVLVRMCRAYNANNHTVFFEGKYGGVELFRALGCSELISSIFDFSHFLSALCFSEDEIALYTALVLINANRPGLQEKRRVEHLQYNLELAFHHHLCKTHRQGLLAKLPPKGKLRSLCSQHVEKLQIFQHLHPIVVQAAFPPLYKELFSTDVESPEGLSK
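Drosophila S2 cells stably expressing Gal4-DBD/mouse RORγ fusion under metallothionein promoter plus UAS-luciferase; compound 1 h, then 700 uM CuSO4 induction for 20 h at ambient temperature; inhibition read as reduced luminescence.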
Of the large screens only hits and unclear results are named; the others gave an inactive call. A selection: hits, their analogues and other compounds. The true share with any hit is near 11%. Unless noted, the call rests on the fitted dose curve; in most records, active means well fitted curve in the direction sought with a large enough effect; inconclusive means small, poorly fitted or top-dose-only effect, or another doubt; inactive means no such curve, though single readings can be large; an effect the other way counts as inactive or inconclusive.

O=C1/C(=C\c2ccncc2)CCc2ccccc21	MCF10A rerep inconclusive, IL1B secr inh -98 (no result: Gal4-VP16 FLuc, RORgamma inh)
Cc1ccccc1S(=O)(=O)NC1OC(=O)C(Oc2ccccc2)=C1Br (centres undefined)	none
COc1ccc(NC(=O)CNC(=O)CC23CC4CC(CC(C4)C2)C3)c(OC)c1	none (no result: Gal4-VP16 FLuc, RORgamma inh)
Oc1ccc2ccccc2c1N=Nc1ccccn1	MCF10A rerep inconclusive, SW480 rerep inconclusive, Gal4-VP16 FLuc inconclusive, RORgamma inh 0.28µM
COc1ccc(OC)c(NC(=O)c2cc(S(=O)(=O)N3CCCC3)cn2C)c1	none
Nc1nc(SCC(=O)Nc2ccc(C(F)(F)F)cc2)[nH]c(=O)c1NC(=O)c1ccc(F)c(F)c1	none
c1ccc2sc(SN3CCOCC3)nc2c1	Gal4-VP16 FLuc 7.1µM, RORgamma inh 10µM
O=C(NCc1nnc(SCc2ccc(F)cc2)n1-c1ccccc1)C12CC3CC(CC(C3)C1)C2	MCF10A rerep inconclusive, Gal4-VP16 FLuc inconclusive, IL1B secr inh -79
O=C(NC1CCCCC1)C(c1cccs1)N(Cc1cccs1)C(=O)c1cccs1 (centres undefined)	IL1B secr inh -66
Cc1ccc(NC(=O)CSc2n[nH]c(-c3cccnc3)n2)cc1Cl	none
CCCn1c(-c2ccc(F)cc2)n[nH]c1=S	RORgamma inh inconclusive
CCOc1ccc(-n2c(=S)sc3c(=O)n(-c4ccc(F)cc4)c(SCC(=O)O)nc32)cc1	none
CCOC(=O)C1=CCN(S(=O)(=O)c2ccccc2Cl)C1c1cccc(Cl)c1 (centres undefined)	none (no result: MCF10A rerep, SW480 rerep, Gal4-VP16 FLuc, RORgamma inh)
COc1cc2ccc(CC(N)=O)cc2cc1OC	none (no result: MCF10A rerep, SW480 rerep, Gal4-VP16 FLuc, RORgamma inh)
COc1ccc(Cl)cc1N(CC(=O)Nc1ccccc1C(=O)N1CCOCC1)S(C)(=O)=O	none
CC1=Nc2nc(N3CCCCCC3)c(C#N)c3c4c(nc(c23)N1)N(c1ccc2ccccc2c1)C(=O)C4	none (no result: Gal4-VP16 FLuc, RORgamma inh)
CC(C)C[C@H]1CN(CCCC[C@@H]2CNC(=O)C(=O)N2CCc2ccccc2)C(=O)C(=O)N1CCc1ccc(O)cc1	none (no result: MCF10A rerep, SW480 rerep, Gal4-VP16 FLuc, RORgamma inh)
CC1(C(=O)NCCC#N)CCN1C(=O)c1ccccc1CCc1ccccc1 (centres undefined)	none (no result: MCF10A rerep, SW480 rerep, Gal4-VP16 FLuc, RORgamma inh)
CC(=O)Oc1ccc(-c2ccc(C(=O)Nc3cccc(S(=O)(=O)N4CCOCC4)c3)cc2)cc1	IL1B secr inh -119
CCCCNC(=S)NC(=O)c1ccc(Cl)cc1Cl	Gal4-VP16 FLuc inconclusive, RORgamma inh 15.8µM
CS(=O)(=O)N(CCc1ccccc1)CC(=O)N1CCCCCC1	none (no result: MCF10A rerep, SW480 rerep, Gal4-VP16 FLuc, RORgamma inh)
COc1ccccc1-n1cnc(N)c1C(=O)c1ccccc1	MCF10A rerep inconclusive, SW480 rerep 15µM
O=c1ccc2c(OCCCCOc3ccccc3)c3ccoc3cc2o1	none (no result: MCF10A rerep, SW480 rerep, IL1B secr inh)
S=c1[nH]nc(-c2cccc(Cl)c2)n1Cc1ccccc1	Gal4-VP16 FLuc 2.51µM, RORgamma inh 2.51µM
N#Cc1ccc(-c2ccccc2)nc1Sc1ccc(F)cc1	MCF10A rerep inconclusive
O=[N+]([O-])c1ccc(CCNc2cccc3ccccc23)c([N+](=O)[O-])c1	MCF10A rerep inconclusive, Gal4-VP16 FLuc inconclusive
CC(=O)Nc1ccccc1OCCOc1ccc(Br)cc1	SW480 rerep inconclusive, Gal4-VP16 FLuc inconclusive, IL1B secr inh -97.4, RORgamma inh inconclusive
c1ccc(-c2c(-c3ccccc3)n(Cc3ccco3)c3ncnc(NCCCn4ccnc4)c23)cc1	MCF10A rerep inconclusive, Gal4-VP16 FLuc 15.8µM, IL1B secr inh -98.2
COc1ccc(SC[C@H](Cc2ccccc2)N2CC[C@@H](C(C)(C)C)CCC2=O)cc1	IL1B secr inh -51 (no result: Gal4-VP16 FLuc, RORgamma inh)
COc1ccccc1/C=N/NC(=O)c1cccc(NC(=O)c2ccccc2Cl)c1	none
CS(=O)(=O)N1CCC[C@@]2(CCN(c3ccccn3)C2)C1	none (no result: MCF10A rerep, SW480 rerep, IL1B secr inh)
COCC(=O)Nc1ccc2c(c1)OCC(=O)N2Cc1ccc(C)cc1	MCF10A rerep 23µM
CN1CCN(c2oc(-c3ccccc3F)nc2S(=O)(=O)c2ccc(Cl)cc2)CC1	MCF10A rerep inconclusive, IL1B secr inh -73.4
COc1cc(/C=N/NC(=O)CC2(C)OCCO2)cc(Br)c1O	none
COc1ccc(CCNC(=O)c2cc3c(=O)n4cccc(C)c4nc3n(Cc3ccncc3)c2=N)cc1	none (no result: MCF10A rerep, SW480 rerep, IL1B secr inh)
CCCC1(c2ccccc2)NC(=O)N(CC(=O)Nc2cc(C)ccc2OC)C1=O (centres undefined)	none
NC1(C#Cc2ccc3c(=O)c4ccccc4sc3c2)CCCCC1	MCF10A rerep inconclusive, SW480 rerep inconclusive (no result: Gal4-VP16 FLuc, RORgamma inh)
COC(=O)C(O)C1C(C)(C)C(OC(C)=O)C2CC3=C4CC(=O)OC(c5ccoc5)[C@]4(C)CCC3[C@@]1(C)C2=O (some centres undefined)	RORgamma inh 13µM (no result: MCF10A rerep, SW480 rerep, IL1B secr inh)
CCOC(=O)C(NC(=O)c1ccccc1)C(C)(C)SCc1ccccc1 (centres undefined)	none (no result: Gal4-VP16 FLuc, RORgamma inh)
CCNC(=O)COC(=O)c1ccc(-c2nc3ccccc3s2)s1	SW480 rerep inconclusive, Gal4-VP16 FLuc inconclusive, RORgamma inh inconclusive
Cc1cc(C)c2c(=N)c3ccccc3n(CCCCCCCCn3c4ccccc4c(=N)c4c(C)cc(C)nc43)c2n1	MCF10A rerep inconclusive, SW480 rerep 23µM, IL1B secr inh -52 (no result: Gal4-VP16 FLuc, RORgamma inh)
Cc1ccc(C(=O)CSC2=C(C#N)C(c3ccco3)C3=C(CCCC3=O)N2)cc1 (centres undefined)	MCF10A rerep 8.2µM, SW480 rerep 5.8µM
c1ccc2[nH]c(CSc3nc4ccccc4o3)nc2c1	Gal4-VP16 FLuc inconclusive, RORgamma inh 2µM
COCOc1ccc(-c2ncc(OC)nc2NC(=O)c2cc(C)oc2C)cc1	none (no result: MCF10A rerep, SW480 rerep, Gal4-VP16 FLuc, RORgamma inh)
CC(C)n1nc(C(=O)OCC(=O)N2CC(=O)Nc3ccccc32)c2ccccc2c1=O	none
Cc1cccc(C(=O)N2CCN=C2SCc2ccc([N+](=O)[O-])cc2)c1	IL1B secr inh -97
CC[C@@]1(O)CC2CN(CCc3c([nH]c4ccccc34)[C@](C(=O)OC)(c3cc4c(cc3OC)N(C)C3[C@@](O)(C(=O)OC)C(OC(C)=O)[C@]5(CC)C=CCN6CC[C@@]43C65)C2)C1 (some centres undefined)	MCF10A rerep inconclusive, SW480 rerep 0.67µM (no result: IL1B secr inh)
COc1ccc(NC(=O)C23CCC(C)(C(=O)O2)C3(C)C)cc1 (centres undefined)	MCF10A rerep 0.52µM, SW480 rerep 5.2µM
CCOc1ccccc1/C=N/Nc1nc2c(N)ncnc2n1[C@H]1O[C@@H](CO)[C@H](O)[C@@H]1O	SW480 rerep 8.2µM
Cc1cc(Br)ccc1NC(=S)Nc1cccc([N+](=O)[O-])c1	Gal4-VP16 FLuc inconclusive, RORgamma inh 11.2µM
COc1ccc(OC)c(NC(=S)N2CCC(C(O)(c3ccccc3)c3ccccc3)CC2)c1	Gal4-VP16 FLuc inconclusive, RORgamma inh 16µM
Cc1cc2nc(-c3ccc[nH]c3=O)[nH]c2cc1C	Gal4-VP16 FLuc 6.31µM, RORgamma inh 7.94µM

Assay outcomes (PubChem BioAssay)
